# Measurements as given in PubChem BioAssay (EPA / NIEHS).
# Results filed as inconclusive are left out. The source made the active and inactive calls. The calls were made as follows: active = hit-call score of the fitted dose curve at least 0.9, where 1 is the maximum; inconclusive = response in the unintended direction; inactive = score below 0.9.
# Assays:
# [1] = molecular target: human Ephrin type-A Receptor 1 (EphA1), EPHA1 (gene 2041) (UniProt P21709); test: NVS_ENZ_hEphA1: NovaScreen (NVS) Enzymatic Assay for human Ephrin type-A Receptor 1 (EphA1) (AID 2283158);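 also: activity is signal loss versus DMSO meaning EphA1 kinase inhibition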
# Chain of human Ephrin type-A Receptor 1 (EphA1), EPHA1 (gene 2041) (P21709 whole entry, looked up): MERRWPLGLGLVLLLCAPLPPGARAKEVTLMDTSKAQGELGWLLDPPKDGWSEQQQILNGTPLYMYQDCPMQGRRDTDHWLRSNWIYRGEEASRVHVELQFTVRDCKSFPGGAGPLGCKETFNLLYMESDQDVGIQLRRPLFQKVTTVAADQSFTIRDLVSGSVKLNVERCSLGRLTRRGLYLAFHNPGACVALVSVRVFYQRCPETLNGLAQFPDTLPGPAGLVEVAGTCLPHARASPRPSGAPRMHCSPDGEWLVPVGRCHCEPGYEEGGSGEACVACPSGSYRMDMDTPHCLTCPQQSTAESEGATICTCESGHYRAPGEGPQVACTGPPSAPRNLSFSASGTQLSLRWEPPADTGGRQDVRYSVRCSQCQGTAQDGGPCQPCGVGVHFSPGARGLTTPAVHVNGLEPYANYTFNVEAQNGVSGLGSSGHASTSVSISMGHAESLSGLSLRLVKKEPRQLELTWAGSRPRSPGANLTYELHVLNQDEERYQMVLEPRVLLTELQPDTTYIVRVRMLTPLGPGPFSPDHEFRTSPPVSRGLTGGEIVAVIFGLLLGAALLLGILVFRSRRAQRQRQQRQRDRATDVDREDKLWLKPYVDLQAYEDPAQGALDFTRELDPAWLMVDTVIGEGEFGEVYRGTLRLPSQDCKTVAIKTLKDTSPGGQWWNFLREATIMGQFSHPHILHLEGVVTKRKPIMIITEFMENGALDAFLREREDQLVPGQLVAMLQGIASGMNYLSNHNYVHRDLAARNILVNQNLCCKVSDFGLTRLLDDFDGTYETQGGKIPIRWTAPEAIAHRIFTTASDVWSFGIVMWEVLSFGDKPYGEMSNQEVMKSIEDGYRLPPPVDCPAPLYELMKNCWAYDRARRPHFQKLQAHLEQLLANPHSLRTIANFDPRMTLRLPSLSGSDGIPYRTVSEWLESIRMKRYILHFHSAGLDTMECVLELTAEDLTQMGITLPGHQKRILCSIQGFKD
# Outline: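 Biochemical kinase assay run cell-free; 1 h incubation; readout is fluorescence with mobility-shift separation of product. Concentration-response up to 50 uM for actives from a 25 uM screen.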
# [2] = molecular target: Glycogen synthase kinase-3 beta (Homo sapiens) (UniProt P49841); test: NVS_ENZ_hGSK3b: NovaScreen (NVS) Enzymatic Assay for human Glycogen Synthase Kinase-3 beta (GSK3b) (AID 2283165)
# Chain of Glycogen synthase kinase-3 beta (Homo sapiens) (P49841 whole entry, looked up): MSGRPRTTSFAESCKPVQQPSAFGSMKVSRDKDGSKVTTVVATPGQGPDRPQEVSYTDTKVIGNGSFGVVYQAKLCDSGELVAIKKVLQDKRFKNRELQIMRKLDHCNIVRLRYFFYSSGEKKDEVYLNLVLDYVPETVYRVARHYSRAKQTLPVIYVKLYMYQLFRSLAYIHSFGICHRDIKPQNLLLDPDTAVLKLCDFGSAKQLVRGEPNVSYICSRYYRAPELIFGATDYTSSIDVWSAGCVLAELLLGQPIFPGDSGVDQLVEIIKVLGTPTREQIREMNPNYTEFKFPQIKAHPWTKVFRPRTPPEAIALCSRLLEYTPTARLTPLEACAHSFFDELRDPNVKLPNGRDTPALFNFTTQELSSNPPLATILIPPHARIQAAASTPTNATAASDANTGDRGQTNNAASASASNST
# Outline: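 Recombinant enzyme with specific fluorescent substrate, 1 h, product separated by electrophoretic mobility shift. Primary duplicate screen at 25 uM; actives (e.g. 30% inhibition) followed in singleton concentration-response to 50 uM. Signal loss fitted versus DMSO.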
# [3] = molecular target: human Fibroblast Growth Factor Receptor 1 (FGFR1), FGFR1 (gene 2260) (UniProt P11362); test: NVS_ENZ_hFGFR1: NovaScreen (NVS) Enzymatic Assay for human Fibroblast Growth Factor Receptor 1 (FGFR1) (AID 2283159);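 also: hits lower the signal so potencies describe inhibitors of the kinase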
# Chain of human Fibroblast Growth Factor Receptor 1 (FGFR1), FGFR1 (gene 2260) (P11362 whole entry, looked up): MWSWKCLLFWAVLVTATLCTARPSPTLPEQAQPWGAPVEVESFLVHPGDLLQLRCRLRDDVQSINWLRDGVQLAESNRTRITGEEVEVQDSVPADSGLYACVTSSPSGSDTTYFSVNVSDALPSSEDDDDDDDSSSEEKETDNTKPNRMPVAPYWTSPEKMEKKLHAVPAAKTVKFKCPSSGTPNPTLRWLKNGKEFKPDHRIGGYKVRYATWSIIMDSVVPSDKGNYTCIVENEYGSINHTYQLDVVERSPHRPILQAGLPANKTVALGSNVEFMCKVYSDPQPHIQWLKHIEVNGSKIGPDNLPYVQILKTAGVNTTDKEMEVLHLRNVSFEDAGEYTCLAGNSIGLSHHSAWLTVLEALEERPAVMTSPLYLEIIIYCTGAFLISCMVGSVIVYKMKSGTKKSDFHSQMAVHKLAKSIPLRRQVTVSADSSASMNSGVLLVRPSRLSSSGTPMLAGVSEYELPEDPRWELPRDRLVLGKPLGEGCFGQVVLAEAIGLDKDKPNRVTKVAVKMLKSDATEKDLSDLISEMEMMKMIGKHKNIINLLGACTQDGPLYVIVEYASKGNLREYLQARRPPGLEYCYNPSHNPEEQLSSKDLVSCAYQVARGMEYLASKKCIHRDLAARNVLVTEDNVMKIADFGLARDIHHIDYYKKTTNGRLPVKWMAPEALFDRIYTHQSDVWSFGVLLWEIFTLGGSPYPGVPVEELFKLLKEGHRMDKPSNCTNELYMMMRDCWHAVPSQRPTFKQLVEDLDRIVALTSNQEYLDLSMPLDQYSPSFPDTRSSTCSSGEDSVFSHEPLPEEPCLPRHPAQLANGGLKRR
# Outline: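 Cell-free recombinant kinase with fluorescent substrate, product separated by electrophoretic mobility shift; read 1 hour after dosing, loss of signal relative to DMSO. Initial screen in duplicate at 25 uM, actives followed in concentration series.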
# [4] = molecular target: human FYN Proto-Oncogene, Src family Tyrosine Kinase (Fyn), FYN (gene 2534) (UniProt P06241); test: NVS_ENZ_hFyn: NovaScreen (NVS) Enzymatic Assay for human FYN Proto-Oncogene, Src family Tyrosine Kinase (Fyn) (AID 2283161)
# Chain of human FYN Proto-Oncogene, Src family Tyrosine Kinase (Fyn), FYN (gene 2534) (P06241 whole entry, looked up): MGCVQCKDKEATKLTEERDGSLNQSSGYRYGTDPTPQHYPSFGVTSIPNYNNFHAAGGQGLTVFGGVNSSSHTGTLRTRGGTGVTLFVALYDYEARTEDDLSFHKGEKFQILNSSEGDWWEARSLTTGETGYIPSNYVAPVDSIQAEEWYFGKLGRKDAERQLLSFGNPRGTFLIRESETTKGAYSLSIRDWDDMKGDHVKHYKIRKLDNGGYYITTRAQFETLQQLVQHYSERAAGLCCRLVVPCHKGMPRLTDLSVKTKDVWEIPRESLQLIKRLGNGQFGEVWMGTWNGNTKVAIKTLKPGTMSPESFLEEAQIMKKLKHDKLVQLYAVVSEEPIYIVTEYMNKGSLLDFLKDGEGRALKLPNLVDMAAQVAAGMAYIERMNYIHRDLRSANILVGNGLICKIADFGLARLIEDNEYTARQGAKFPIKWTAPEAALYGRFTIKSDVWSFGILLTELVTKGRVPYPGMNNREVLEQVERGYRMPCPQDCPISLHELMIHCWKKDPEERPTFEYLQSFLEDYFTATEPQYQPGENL
# Outline: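 Cell-free kinase activity read by fluorescence after mobility-shift separation of substrate and product, 1 h post-dose. Initial single concentration 25 uM in duplicate, then concentration-response follow-up; DMSO baseline.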
# [5] = molecular target: human c-Jun N-terminal Kinases (JNK2), MAPK9 (gene 5601) (UniProt P45984); test: NVS_ENZ_hJNK2: NovaScreen (NVS) Enzymatic Assay for human c-Jun N-terminal Kinases (JNK2) (AID 2283171)
# Chain of human c-Jun N-terminal Kinases (JNK2), MAPK9 (gene 5601) (P45984 whole entry, looked up): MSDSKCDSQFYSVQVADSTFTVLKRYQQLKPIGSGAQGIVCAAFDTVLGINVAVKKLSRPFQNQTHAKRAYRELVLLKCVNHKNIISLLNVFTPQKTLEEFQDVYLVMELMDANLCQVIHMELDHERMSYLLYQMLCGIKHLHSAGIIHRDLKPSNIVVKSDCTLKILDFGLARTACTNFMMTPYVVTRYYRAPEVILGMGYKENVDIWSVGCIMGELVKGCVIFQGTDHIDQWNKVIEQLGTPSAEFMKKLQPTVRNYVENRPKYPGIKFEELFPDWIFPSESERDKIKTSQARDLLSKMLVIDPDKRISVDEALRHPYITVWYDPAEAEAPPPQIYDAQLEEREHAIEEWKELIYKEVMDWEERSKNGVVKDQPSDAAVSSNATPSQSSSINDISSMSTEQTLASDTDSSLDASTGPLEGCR
# Outline: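 Chemicals first tested in duplicate at 25 uM, then in singleton concentration series up to 50 uM, against extracted JNK2 enzyme. Activity loss read by fluorescence with mobility-shift separation 1 h post-dose; DMSO baseline.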
# [6] = molecular target: human Insulin Receptor (InsR), INSR (gene 3643) (UniProt P06213); test: NVS_ENZ_hInsR: NovaScreen (NVS) Enzymatic Assay for human Insulin Receptor (InsR) (AID 2283168)
# Outline: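 Cell-free enzyme assay read 1 h post-dose by fluorescence after substrate/product mobility-shift separation. Duplicate 25 uM primary screen, then singleton concentration-response up to 50 uM for compounds passing threshold; loss of signal vs DMSO.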
# [7] = molecular target: human Janus Kinase 2 (Jak2), JAK2 (gene 3717) (UniProt O60674); test: NVS_ENZ_hJak2: NovaScreen (NVS) Enzymatic Assay for human Janus Kinase 2 (Jak2) (AID 2283169)
# Chain of human Janus Kinase 2 (Jak2), JAK2 (gene 3717) (O60674 whole entry, looked up): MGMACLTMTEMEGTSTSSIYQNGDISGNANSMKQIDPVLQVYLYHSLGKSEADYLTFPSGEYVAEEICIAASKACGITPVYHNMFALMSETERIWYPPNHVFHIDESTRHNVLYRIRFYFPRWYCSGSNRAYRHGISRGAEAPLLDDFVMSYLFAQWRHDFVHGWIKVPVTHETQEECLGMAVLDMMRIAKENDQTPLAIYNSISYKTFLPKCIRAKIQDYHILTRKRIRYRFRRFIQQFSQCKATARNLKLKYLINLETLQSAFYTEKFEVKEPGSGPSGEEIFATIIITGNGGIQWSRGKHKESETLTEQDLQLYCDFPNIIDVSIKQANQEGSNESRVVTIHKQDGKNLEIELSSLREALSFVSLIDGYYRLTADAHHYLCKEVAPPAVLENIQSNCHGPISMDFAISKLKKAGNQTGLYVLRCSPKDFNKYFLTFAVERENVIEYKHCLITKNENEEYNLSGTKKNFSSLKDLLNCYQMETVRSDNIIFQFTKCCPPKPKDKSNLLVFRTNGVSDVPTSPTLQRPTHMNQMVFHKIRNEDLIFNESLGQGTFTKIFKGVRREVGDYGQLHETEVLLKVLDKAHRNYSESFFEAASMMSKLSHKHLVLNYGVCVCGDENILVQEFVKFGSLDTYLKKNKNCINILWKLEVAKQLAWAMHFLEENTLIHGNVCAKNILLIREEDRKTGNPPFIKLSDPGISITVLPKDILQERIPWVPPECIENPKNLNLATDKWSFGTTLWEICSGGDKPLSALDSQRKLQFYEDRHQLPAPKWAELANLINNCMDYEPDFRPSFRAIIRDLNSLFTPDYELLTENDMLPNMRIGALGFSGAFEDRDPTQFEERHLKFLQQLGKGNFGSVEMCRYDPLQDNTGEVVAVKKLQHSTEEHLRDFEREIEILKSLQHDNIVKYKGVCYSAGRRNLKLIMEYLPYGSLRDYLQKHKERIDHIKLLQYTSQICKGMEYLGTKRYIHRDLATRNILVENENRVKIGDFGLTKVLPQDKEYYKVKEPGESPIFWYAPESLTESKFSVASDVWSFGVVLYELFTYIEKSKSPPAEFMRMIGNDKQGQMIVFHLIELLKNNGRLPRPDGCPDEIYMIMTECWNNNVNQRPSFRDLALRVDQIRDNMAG
# Outline: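 Single-point duplicate screen at 25 uM, with hits run in concentration series to a 50 uM top dose. Substrate-product separation by mobility shift with fluorescence detection, 1 h post-dosing; DMSO baseline.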
structure (smiles),measurement,setting,value
O=[N+]([O-])c1ccc(Nc2ccccc2)cc1,outcome,[1],inactive
CNC(=O)CSP(=O)(OC)OC,outcome,[1],inactive
Clc1cccc(Cl)c1,outcome,[2],inactive
O=C(Cl)OCCOCCOC(=O)Cl,AC50,[1],6.6 µM (active)
CC(C)O.CC(C)O.OCCN(CCO)CCO.OCCN(CCO)CCO.[Ti],outcome,[1],inactive
same,AC50,[3],1.9 µM (active)
same,AC50,[4],0.0034 µM (active)
same,AC50,[2],0.00229 µM (active)
same,outcome,[5],inactive
C=C(C)C(=O)OCC(CC)CCCC (stereo unspecified),outcome,[1],inactive
O=S(=O)(c1ccc(Cl)cc1)c1cc(Cl)c(Cl)cc1Cl,outcome,[1],inactive
Cc1cc(C)cc(C)c1,outcome,[6],inactive
COc1ccccc1N,outcome,[1],inactive
CN(C)C(=S)S,outcome,[7],inactive
CCOC(=O)CCN(SN(C)C(=O)Oc1cccc2c1OC(C)(C)C2)C(C)C,AC50,[1],4.87 µM (active)
CC(C)[N+](=O)[O-],outcome,[1],inactive
